Screens from PubChem BioAssay.
Compounds with a hit are over-represented: about 3.4% of the library has one in this group of screens.
MITF inh: blocks human microphthalmia-associated transcription factor; O75030; AlphaScreen MITF homodimerization, bead proximity signal; 0.91% of 650,000 active; inhibition, % at 2.6 µM; AID 1259374; in the data active = inhibition above about 50%
Target sequence (O75030 whole entry, looked up): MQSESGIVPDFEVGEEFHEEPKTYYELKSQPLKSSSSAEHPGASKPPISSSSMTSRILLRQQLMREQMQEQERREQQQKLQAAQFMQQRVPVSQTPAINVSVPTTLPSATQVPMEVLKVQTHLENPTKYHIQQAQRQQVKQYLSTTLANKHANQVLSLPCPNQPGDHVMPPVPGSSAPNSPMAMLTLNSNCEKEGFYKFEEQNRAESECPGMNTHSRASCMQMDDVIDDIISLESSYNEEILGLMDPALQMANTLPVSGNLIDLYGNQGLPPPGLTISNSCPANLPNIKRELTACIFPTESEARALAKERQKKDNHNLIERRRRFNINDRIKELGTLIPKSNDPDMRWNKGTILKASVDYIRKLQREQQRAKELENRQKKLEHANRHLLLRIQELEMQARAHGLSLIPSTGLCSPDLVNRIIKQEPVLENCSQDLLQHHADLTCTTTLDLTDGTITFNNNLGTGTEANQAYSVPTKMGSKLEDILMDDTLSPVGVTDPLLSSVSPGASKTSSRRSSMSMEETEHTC
TEAD-YAP inh: TEAD-YAP interaction inhibition; HEK-TIYL cells, TEAD-Gal4/YAP UAS-luciferase luminescence; inhibition, % at 9.12 µM; 1.4% of 640,000 active; AID 1259422; in the data active = inhibition above about 32%
FBW7 activator: human FBW7 E3 ligase activation, primary screen | 0.13% of 650,000 active | AlphaScreen FBW7–phospho-cyclin E peptide binding, activator screen | normalized activity (activation), % at 26.1 µM | Q969H0; in the data active = normalized activity above about 1.9%;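 also: purified mutant Fbw7 with reduced substrate affinity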
GPR151 activ: activators of human GPR151; Q8TDV0; 1% of 650,000 active; activation, % at 11.2 µM; AID 1508602; PathHunter beta-arrestin GPR151 cells, luminescence; in the data active = activation above about 4.9%
MITF confirm: human MITF inhibition, confirmation; shares compounds with MITF inh; inhibition, % at 2.6 µM; AID 1259372; AlphaScreen MITF homodimerization, biotin/His-MITF beads; 16% of 4,700 active;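 active = inhibition above a cutoff derived from the DMSO control wells, cut at about 28% in these data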;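 also: inhibitors lower the bead chemiluminescence by keeping MITF from dimerizing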
AS interf DR: optically interferes with AlphaScreen signal in dose response | AlphaScreen optical interference counterscreen, cell-free | AID 1259373 | 6% of 480 active | IC50, µM | shares compounds with MITF inh; call rule not given here
AlphaScreen intf2: counter-screen: compounds optically interfering with AlphaScreen; shares compounds with MITF inh; LysRS AlphaScreen counterscreen, signal interference, triplicate; inhibition, % at 2.6 µM; 7.6% of 4,700 active; AID 1259376;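 active = inhibition above a cutoff derived from the DMSO control wells, cut at about 30% in these data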
Hits are given with their value; - = inactive; . = not tested or not shown.

SMILES | MITF inh | TEAD-YAP inh | FBW7 activator | GPR151 activ | MITF confirm | AlphaScreen intf2 | others
C=CCNC(=O)CN1CCC(Cn2cnc3cc(C)c(C)cc32)CC1 | 54 | - | - | - | - | -
O=S(CC(O)COc1ccccc1)c1ncn[nH]1 (configuration not stated) | - | - | - | - | . | .
CCOC(=O)CN1C(=O)S/C(=C/c2cc([N+](=O)[O-])ccc2OC)C1=O | - | - | - | - | . | .
COc1cc(CN2CCN(C3CCC(c4ccccc4)CC3)CC2)cc(OC)c1OC (configuration not stated) | 69 | - | - | - | - | -
COc1ccccc1CN1CCN(C2CCC(c3ccccc3)CC2)CC1 (configuration not stated) | 71 | - | - | - | - | -
O=[N+]([O-])c1ccc(CN2CCN(c3ncccn3)CC2)o1 | 58 | - | - | - | - | -
Brc1ccc(CN2CCN(Cc3ccccc3)CC2)o1 | 55 | - | - | - | - | -
OCCN(Cc1ccccc1)Cc1cccc(C(F)(F)F)c1 | 51.8 | - | - | - | - | -
Cc1cc(C)c(C#N)c(SCC(=O)Nc2nccs2)n1 | - | - | - | - | . | .
COc1ccc(C(=O)NCCN2CCOCC2)c(OC)c1 | 53 | - | - | - | - | -
CCCNC(=O)c1cccc(-c2ccc(N3CCN(C)CC3)cc2)n1 | - | - | - | - | . | .
CC(=O)Oc1ccc2c(=O)c(-c3ccc4c(c3)OCCO4)c(C)oc2c1 | - | - | - | - | . | .
CCN1CCN(CCOc2ccc([N+](=O)[O-])c(C)c2)CC1 | 65 | - | - | - | - | -
Cc1cc(C)cc(OCCCCn2cncn2)c1 | 61 | - | - | - | - | -
CCCn1c(=O)c2ccccc2n2c(SCC(N)=O)nnc12 | - | - | - | - | . | .
O=S(=O)(C1CC1)N1CCN(c2ccc(-c3ccccn3)nn2)CC1 | 122 | 59 | - | - | 108 | 100
N#Cc1ccccc1S(=O)(=O)N1CCN(CC(O)COc2ccccc2F)CC1 (configuration not stated) | 51 | - | - | - | - | -
COc1ccc(COCC(O)CNCCCn2ccnc2)cc1 (configuration not stated) | 82.5 | - | - | - | - | -
C/C(CC(=O)Nc1ccc(I)cc1)=N\NC(=O)c1cccc(O)c1 | - | - | - | - | . | .
CCn1cc(C(=O)N2CCC3(CC2)Nc2cc(OC)ccc2-n2cccc23)cn1 | - | - | - | - | . | .
O=C(/C=C/c1ccco1)NCC(=O)N/N=C/c1ccc(C(=O)O)cc1 | 51.2 | - | - | - | 45.1 | - | AS interf DR=-
CCC1C(=O)N=C(SCC(=O)Nc2ccc(C)cc2)NC1=O (configuration not stated) | - | - | - | - | . | .
COc1ccc(C(=O)CCC(=O)NCC2Cc3cc(F)cc(-c4ccccn4)c3O2)cc1 (configuration not stated) | - | - | - | - | . | .
O=S(=O)(/C=C/c1ccccc1)N1CCN(CC(O)COc2ccccc2F)CC1 (configuration not stated) | 60 | - | - | - | - | -
COC(=O)CSc1nnc(-c2ccco2)n1Cc1ccco1 | 76.2 | - | - | - | 57.9 | - | AS interf DR=-
SMILES | MITF inh | TEAD-YAP inh | FBW7 activator | GPR151 activ | MITF confirm | AlphaScreen intf2 | others
CCC(C)c1ccccc1OCCCN1CCN(CC)CC1 (configuration not stated) | 63 | - | - | - | - | -
FC(F)(F)c1ccccc1CN1CCN(C2CCCCC2)CC1 | 69 | - | - | - | - | -
O=C(c1ccncc1)N1CCN(Cc2cccc(Cl)c2)CC1 | 73 | - | - | - | - | -
O=C(CCl)Nc1ccc2c(c1)OCCCO2 | - | - | - | - | . | .
O=C(N/N=C/c1cccc(I)c1)c1ccccc1 | - | - | - | - | . | .
CCOC(=O)C1=C(O)CSC1=NC(=O)c1ccc(OC)cc1 | 52 | - | - | - | - | -
COc1ccc(CN2CCN(C3CCC(C)CC3)CC2)cc1 (configuration not stated) | 72.6 | - | - | - | - | -
CCOC(=O)c1c(NC(=S)N2CCN(S(C)(=O)=O)CC2)sc2c1CCCC2 | 69 | - | - | - | - | -
O=C1N[C@@H](Cc2ccc(Cl)cc2)C(=O)N2CCN(C(=O)NCc3ccccc3)C[C@H]12 | 72.6 | - | - | - | 71.1 | - | AS interf DR=-
O=C(O)c1cccnc1SC1CC(=O)N(c2ccc(Cl)c(Cl)c2)C1=O (configuration not stated) | - | - | - | - | . | .
CS(=O)(=O)c1cccc(S(=O)(=O)N2CCN(c3ccc(F)cc3)CC2)c1 | - | - | - | - | . | .
Cc1ccccc1CN1CCN(C(=O)c2cccnc2)CC1 | 60.9 | - | - | - | - | -
c1ccc(-c2noc(-c3ccncc3)n2)nc1 | - | - | - | - | . | .
COc1cc(NC(=O)c2csc(-c3ccc(N4CCOCC4)nc3)n2)cc(OC)c1OC | - | - | - | - | . | .
CCN1CCN(CCOc2c(OC)cccc2OC)CC1 | 82.0 | - | - | - | - | -
COc1cccc(-c2nc(C(N)=O)c3[nH]c(=O)n(-c4cccc(C)c4)c3n2)c1 | - | - | - | - | . | .
CCOc1ccccc1/C=C1\NC(=S)NC1=O | - | - | - | - | . | .
CCOC(=O)c1sc(NC(C)=O)cc1C | - | - | - | - | . | .
COc1cc(C)ccc1OCCCCN1CCNCC1 | 63 | - | - | - | - | -
Cn1nc(C(C)(C)C)cc1C(=O)N1CCC(c2ccnc3nc(C(F)(F)F)nn23)CC1 | - | - | - | - | . | .
CCN1CCN(CCCOc2ccccc2OCc2ccccc2)CC1 | 69 | - | - | - | - | -
O=C(Nc1cccc(C(F)(F)F)c1)NC1(C(F)(F)F)Oc2ccc(Cl)cc2O1 (configuration not stated) | - | - | - | - | . | .
CCCCN(CCCC)C(=O)CCn1c(=O)oc2ccccc21 | - | - | - | - | . | .
CSc1nnc(CN2CCSCC2)n1C | 64 | - | - | - | - | -
O=C(c1cccc(Cl)c1)N1CCN(Cc2ccccc2Cl)CC1 | 57.9 | - | - | - | - | -
SMILES | MITF inh | TEAD-YAP inh | FBW7 activator | GPR151 activ | MITF confirm | AlphaScreen intf2 | others
O=C(NNC(=O)c1cc(-c2ccco2)nc2ccccc12)NC1CCCCC1 | 87 | - | - | - | 91 | - | AS interf DR=-
Cc1cccc(NC(=S)NNC(=O)CC(C)O)c1C (configuration not stated) | 57 | - | - | - | - | -
COc1cc(-n2c(C)nc3cc(C(=O)NCCC4=CCCCC4)ccc32)cc(OC)c1OC | - | - | - | - | . | .
COc1cccc(CN2CCN(C(=O)c3ccccc3)CC2)c1 | 60.5 | - | - | - | - | -
Cc1cc(C(=O)N2CCN(c3nc4ccc(Cl)cc4s3)CC2)on1 | - | - | - | - | . | .
O=C1CC(N2CCN(c3ccc(Cl)cc3)CC2)C(=O)N1CCc1ccccc1 (configuration not stated) | 53 | - | - | - | - | -
Cc1cc(C)n2c(SCC(=O)NCc3ccc(F)cc3)nnc2n1 | - | - | - | - | . | .
